The subject of experiment [1] is Plasmodium falciparum Sir2 (PF13_0152, Sir2A). As to the kind of experiment: pfSir2 binders on small-molecule microarrays, primary screen, biochemical, small-molecule microarray, 635 nm fluorescence (AID 1098).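 Further: score merges spot fluorescence intensity with its signal-to-noise ratio.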 The conditions noted are these: small-molecule microarray binding, fluorescence 635 nm; higher = more signal.
Experiment [2] in a line: small-molecule microarray binders of probe aDKK1, primary screen, biochemical, biotinylated probe, 635/667 nm fluorescence (AID 1099).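 Further: score merges 667nm spot fluorescence with signal to noise across triplicate slides.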 The conditions noted are these: higher = more signal.
Experiment [3] can be described thus: small-molecule microarray binders of probe aCHRDL2, primary screen, biochemical, biotinylated probe, 635/667 nm fluorescence (AID 1100). The conditions noted are these: higher = more signal.
Experiment [4] can be described thus: splicing luciferase reporter signal modulators, primary screen, spliceosome inhibition project, cell-based, HEK293, splice +/- reporter (AID 1101).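 Further: HEK293 cells carrying a splicing-competent luciferase reporter gene; test concentration not given here.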 The conditions noted are these: luminescence, 24 h, higher = more signal, called active from +8 up or from −8 down.
In experiment [5] the target is Fibroblast growth factor 10 (Homo sapiens) (UniProt O15520). Put plainly: FGF10 binders on small-molecule microarrays, primary screen, biochemical, small-molecule microarray, 635 nm fluorescence (AID 1102). The conditions noted are these: FGF10 binding, fluorescence 635 nm, higher = more signal.
Fibroblast growth factor 10 (Homo sapiens), sequence (O15520 whole entry, looked up): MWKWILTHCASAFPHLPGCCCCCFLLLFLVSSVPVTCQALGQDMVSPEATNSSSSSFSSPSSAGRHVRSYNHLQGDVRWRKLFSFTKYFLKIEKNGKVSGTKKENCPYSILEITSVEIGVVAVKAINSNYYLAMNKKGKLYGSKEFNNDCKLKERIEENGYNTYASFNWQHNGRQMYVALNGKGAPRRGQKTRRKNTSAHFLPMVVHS
In experiment [6] the test system is glycogen synthase kinase-3 (GSK3A per assay name; protocol says GSK3B). Put plainly: GSK3 binders on small-molecule microarrays, primary screen, biochemical, small-molecule microarray, 635 nm fluorescence, GSK3A (AID 1103). Further: the record names both GSK3A and GSK3B. The conditions noted are these: small-molecule microarray binding, fluorescence 635 nm; higher = more signal.
Experiment [7] addresses Epidermal growth factor receptor (Homo sapiens) (UniProt P00533). As to the kind of experiment: EGFR binders on small-molecule microarrays, primary screen, biochemical, small-molecule microarray, 635 nm fluorescence (AID 1104).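 Further: score merges 667 nm emission intensity with spot signal to noise over triplicate slides.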 The conditions noted are these: EGFR binding, higher = more signal.
For experiment [8], the target named is Follistatin-related protein 3 (Homo sapiens) (UniProt O95633). As to the kind of experiment: FSTL3 binders on small-molecule microarrays, primary screen, biochemical, small-molecule microarray, 635 nm fluorescence (AID 1105).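 Further: score merges emission near 667 nm and signal to noise per printed spot across three slides.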 The conditions noted are these: FSTL3 binding, higher = more signal.
Follistatin-related protein 3 (Homo sapiens), sequence (O95633 whole entry, looked up): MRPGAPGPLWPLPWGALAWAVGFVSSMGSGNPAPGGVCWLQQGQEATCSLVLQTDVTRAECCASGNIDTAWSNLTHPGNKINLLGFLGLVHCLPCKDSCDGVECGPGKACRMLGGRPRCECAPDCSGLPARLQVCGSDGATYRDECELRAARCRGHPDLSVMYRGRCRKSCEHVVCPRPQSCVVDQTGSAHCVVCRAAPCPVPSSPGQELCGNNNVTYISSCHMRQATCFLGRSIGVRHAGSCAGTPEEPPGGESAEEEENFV
The target of experiment [9] is Dickkopf-related protein 1 (Homo sapiens) (UniProt O94907). Put plainly: DKK1 binders on small-molecule microarrays, primary screen, biochemical, small-molecule microarray, 635 nm fluorescence scan (AID 1106).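 Further: score merges emission near 667 nm with signal to noise over three replicate slides.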 The conditions noted are these: DKK1 binding, higher = more signal.
Dickkopf-related protein 1 (Homo sapiens), sequence (O94907 whole entry, looked up): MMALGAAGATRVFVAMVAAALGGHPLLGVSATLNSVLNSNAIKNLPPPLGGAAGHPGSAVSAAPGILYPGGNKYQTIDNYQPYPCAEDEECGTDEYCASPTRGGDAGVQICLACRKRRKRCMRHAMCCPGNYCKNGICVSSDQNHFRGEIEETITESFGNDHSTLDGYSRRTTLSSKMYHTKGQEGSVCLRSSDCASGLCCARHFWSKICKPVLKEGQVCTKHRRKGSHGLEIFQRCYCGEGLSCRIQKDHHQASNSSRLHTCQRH
Experiment [10] has as its system Inhibin beta A chain (activin A). As to the kind of experiment: INHBA (activin A) binders on microarrays, primary screen, biochemical, small-molecule microarray, 635 nm fluorescence scan (AID 1107).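 Further: mouse activin A protein probed at 4.33 µg/mL on printed slides; score merges bound-protein fluorescence near 667 nm with spot signal-to-noise.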 The conditions noted are these: small-molecule microarray binding, higher = more signal.
The test system of experiment [11] is Human papillomavirus type 1a protein E7 (residues 44-93). Put plainly: HPV1a E7 fragment binders on microarrays, primary screen, biochemical, small-molecule microarray, residues 44-93, 635 nm fluorescence (AID 1108).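 Further: E7 fragment applied at 1 µg/mL in TBST for 1 h at 4 C; score combines spot fluorescence with its signal to noise ratio.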 The conditions noted are these: small-molecule microarray binding, fluorescence 635 nm; higher = more signal.
Experiment [12] in a line: modulators of HCV replicon luciferase signal, primary screen, HCV replication inhibitor project, Huh7 cells, luciferase reporter (AID 1109).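 Further: huh7 hepatoma cells harbouring a luciferase neomycin HCV replicon reporter; luciferase luminescence as measure of HCV replicon replication; test concentration not given here.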 The conditions noted are these: 48 h, higher = more signal. A general note: In antiviral work, replicon cells carry a viral genome segment that copies itself.
The target in experiment [13] is Left-right determination factor 2 (Homo sapiens) (UniProt O00292). Put plainly: LEFTY2 binders on small-molecule microarrays, primary screen, biochemical, small-molecule microarray, 635 nm fluorescence scan (AID 1110). The conditions noted are these: LEFTY2 binding, higher = more signal.
Left-right determination factor 2 (Homo sapiens), sequence (O00292 whole entry, looked up): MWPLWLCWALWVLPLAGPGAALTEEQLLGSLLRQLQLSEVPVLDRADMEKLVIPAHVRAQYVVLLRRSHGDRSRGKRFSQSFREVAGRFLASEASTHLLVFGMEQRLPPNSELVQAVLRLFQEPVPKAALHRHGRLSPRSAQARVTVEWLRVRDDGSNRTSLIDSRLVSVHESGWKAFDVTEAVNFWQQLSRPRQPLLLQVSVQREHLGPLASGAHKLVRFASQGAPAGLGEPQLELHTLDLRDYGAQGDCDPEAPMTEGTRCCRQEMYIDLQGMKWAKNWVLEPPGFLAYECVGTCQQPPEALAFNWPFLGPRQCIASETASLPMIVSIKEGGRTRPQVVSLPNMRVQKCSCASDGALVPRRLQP
The target of experiment [14] is Calmodulin-1 (Homo sapiens) (UniProt P0DP23). As to the kind of experiment: CALM1 binders on microarrays, EGTA buffer, profiling panel, biochemical, small-molecule microarray, Cy5-labelled CALM1 (AID 1111).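 Further: labelled calmodulin applied in Tris saline Tween buffer holding calcium plus EGTA and DTT.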 The conditions noted are these: Cy5-CALM1 binding fluorescence, higher = more signal.
The target is the same in experiment [15]. As to the kind of experiment: calcium-bound CALM1 binders on microarrays, profiling panel, artefact control for SMM control-protein annotation, biochemical, small-molecule microarray, Cy5-labelled CALM1, plus calcium (AID 1112).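 Further: score merges spot fluorescence with signal to noise from triplicate slides.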 The conditions noted are these: Cy5-CALM1 binding fluorescence, higher = more signal.
Experiment [16] is described as follows: small-molecule microarray binders of probe aWnt5a, primary screen, biochemical, biotinylated probe, 635/667 nm fluorescence (AID 1113).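 Further: score merges 667 nm fluorescence intensity with signal-to-noise per printed feature.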 The conditions noted are these: higher = more signal.
Experiment [17] in a line: small-molecule microarray binders of probe aShh, primary screen, biochemical, biotinylated probe, 635/667 nm fluorescence (AID 1114).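 Further: probe is biotin-labelled aShh protein from a stem cell growth factor screen; measures binding of labelled protein to compounds printed on the slide; score merges feature fluorescence at 667 nm with signal-to-noise.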 The conditions noted are these: higher = more signal.
Experiment [18] can be described thus: small-molecule microarray binders of probe aNog, primary screen, biochemical, biotinylated probe, 635/667 nm fluorescence (AID 1115).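 Further: probe is biotinylated aNog protein used at 0.15 µg/mL for 1 h at 4 C; z-score combines 667 nm fluorescence of each spot with its signal to noise.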 The conditions noted are these: higher = more signal.
The target in experiment [19] is Torsin-1A-interacting protein 1 (Homo sapiens) (UniProt Q5JTV8). Put plainly: LAP1 binders from COS7 cell lysate, primary screen, small-molecule microarray, 635/667 nm fluorescence (AID 1116). The conditions noted are these: COS7-hLAP1 lysate binding, 635 nm fluorescence, higher = more signal.
Torsin-1A-interacting protein 1 (Homo sapiens), sequence (Q5JTV8 whole entry, looked up): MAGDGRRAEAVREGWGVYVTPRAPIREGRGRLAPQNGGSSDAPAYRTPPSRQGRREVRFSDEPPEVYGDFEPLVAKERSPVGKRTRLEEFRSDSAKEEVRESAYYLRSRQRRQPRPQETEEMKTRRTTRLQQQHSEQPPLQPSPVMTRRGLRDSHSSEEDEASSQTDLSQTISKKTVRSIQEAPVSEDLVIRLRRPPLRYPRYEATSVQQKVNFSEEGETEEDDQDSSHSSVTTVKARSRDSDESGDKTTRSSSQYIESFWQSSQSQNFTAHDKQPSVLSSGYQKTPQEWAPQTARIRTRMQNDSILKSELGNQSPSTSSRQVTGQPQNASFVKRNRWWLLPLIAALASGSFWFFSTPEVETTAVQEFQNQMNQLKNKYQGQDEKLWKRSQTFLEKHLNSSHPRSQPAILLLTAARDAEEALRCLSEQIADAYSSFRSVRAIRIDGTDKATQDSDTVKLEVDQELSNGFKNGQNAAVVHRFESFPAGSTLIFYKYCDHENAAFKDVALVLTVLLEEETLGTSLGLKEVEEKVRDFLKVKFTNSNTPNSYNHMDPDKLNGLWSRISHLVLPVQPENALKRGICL
Experiment [20] concerns the target Alpha-bungarotoxin (Bungarus multicinctus) (UniProt P60615). Put plainly: alpha-bungarotoxin binders on microarray, profiling panel, artefact control for SMM control protein annotation, biochemical, small-molecule microarray, Alexa647 label, 635/667 nm fluorescence (AID 1117). The conditions noted are these: alpha-BTX-A647 binding fluorescence, higher = more signal.

Active and inactive are the calls of the source.

Epidermal growth factor receptor (Homo sapiens), sequence (P00533 whole entry, looked up): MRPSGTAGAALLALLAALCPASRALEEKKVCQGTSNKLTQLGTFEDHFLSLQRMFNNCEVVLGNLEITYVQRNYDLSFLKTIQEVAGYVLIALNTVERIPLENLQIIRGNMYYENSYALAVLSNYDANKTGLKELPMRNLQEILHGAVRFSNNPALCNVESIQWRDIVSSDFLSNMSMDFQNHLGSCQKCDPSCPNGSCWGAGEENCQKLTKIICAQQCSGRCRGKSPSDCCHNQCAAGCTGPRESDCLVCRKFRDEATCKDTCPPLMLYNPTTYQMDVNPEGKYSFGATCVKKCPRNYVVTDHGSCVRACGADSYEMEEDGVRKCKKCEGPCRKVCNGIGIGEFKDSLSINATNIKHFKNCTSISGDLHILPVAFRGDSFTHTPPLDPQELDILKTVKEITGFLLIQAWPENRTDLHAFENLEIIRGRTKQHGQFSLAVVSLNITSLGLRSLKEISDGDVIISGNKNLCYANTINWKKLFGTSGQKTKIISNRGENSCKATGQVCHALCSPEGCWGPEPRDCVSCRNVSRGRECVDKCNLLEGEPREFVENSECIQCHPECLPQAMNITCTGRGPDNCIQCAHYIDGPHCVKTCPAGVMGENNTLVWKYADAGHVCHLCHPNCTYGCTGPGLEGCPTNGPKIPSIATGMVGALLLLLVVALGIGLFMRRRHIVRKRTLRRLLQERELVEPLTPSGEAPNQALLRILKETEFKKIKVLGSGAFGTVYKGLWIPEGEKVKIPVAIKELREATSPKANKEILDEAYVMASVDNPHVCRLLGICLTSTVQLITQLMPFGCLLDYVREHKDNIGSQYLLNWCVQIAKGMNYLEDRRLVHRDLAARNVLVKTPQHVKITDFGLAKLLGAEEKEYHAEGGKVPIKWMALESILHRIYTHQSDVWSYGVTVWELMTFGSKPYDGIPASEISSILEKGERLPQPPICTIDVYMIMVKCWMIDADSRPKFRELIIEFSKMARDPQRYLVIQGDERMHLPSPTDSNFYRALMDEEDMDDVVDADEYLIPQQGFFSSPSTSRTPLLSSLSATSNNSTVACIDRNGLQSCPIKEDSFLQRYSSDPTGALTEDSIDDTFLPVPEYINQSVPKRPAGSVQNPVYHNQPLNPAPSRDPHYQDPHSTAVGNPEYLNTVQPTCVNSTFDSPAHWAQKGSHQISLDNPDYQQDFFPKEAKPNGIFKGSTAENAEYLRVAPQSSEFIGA
Alpha-bungarotoxin (Bungarus multicinctus), sequence (P60615 whole entry, looked up): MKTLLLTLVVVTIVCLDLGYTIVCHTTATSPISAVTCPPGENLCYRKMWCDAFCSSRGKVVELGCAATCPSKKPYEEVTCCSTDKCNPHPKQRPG

In the case of `COc1c(C)cc(-c2cc3c(c(-c4ccc(Oc5ccccc5)cc4)n2)[Si](C(C)C)(C(C)C)OC3)cc1C`, the composite z-score in experiment [1] is -0.486; in experiment [2], 0.187; in experiment [3], 0.0857; in experiment [5], 0.0668; in experiment [6], -0.278; in experiment [7], 0.168. Moreover, the composite z-score in [8] was -0.069; in experiment [9] it was 0.0431; in experiment [10] it was 0.51; in [11], -0.0076; in experiment [13], -0.0065; in experiment [14], 0.354. Moreover, the composite z-score in [15] was 0.777; in experiment [16], -0.0721; in experiment [17], -0.138; in [18], -0.111; in experiment [19], -0.0839; in [20] it was 0.327. The results for the z-score in experiment [4] and in experiment [12] were 0.391 (inactive) and -0.382, respectively.
As to `C=CC[C@@]1(C(=O)NCC(O)CO)N=C(c2ccc(OCCCO)cc2)O[C@@H]1c1ccccc1N=[N+]=[N-]` (stereo not given in full), the composite z-score was 0.663 in [1]; 0.854 in [2]; 1.12 in experiment [3]; 0.618 in experiment [5]; -0.669 in [6]; -0.656 in [7]. Besides, the composite z-score in experiment [8] was 0.326; in experiment [9], -0.612; in experiment [10], 1.02; in experiment [11] it was 1.49; in experiment [13], -0.709; in experiment [14], 1.61. The composite z-score was 0.643 in experiment [15]; -0.0846 in experiment [16]; 0.0062 in [17]; 1.39 in [18]; 2.06 in experiment [19]; 1.12 in experiment [20]. Further, the z-score was -1.25 (inactive) in experiment [4] and -0.747 in [12].
Turning to `NC(=O)NCC#Cc1ccc2c(c1)[C@]1(C(=O)N2)[C@H](C(=O)N2CCCCCCC2)[C@H]2C(=O)O[C@H](c3ccccc3)[C@H](c3ccccc3)N2[C@@H]1c1ccc(OCCO)cc1`, the composite z-score in [1] came out at 1.2; in experiment [2] it was 2.11; in experiment [3], 1.36; in [5] it was 1.29; in [6] it was 0.748; in [7], 1.35. The composite z-score in [8] stood at 1.63; in experiment [9] it was 1.75; in [10] it was 1.53; in experiment [11], 1.18; in experiment [13] it was 1.04; in experiment [14], 1.99. In addition, the composite z-score in experiment [15] was found to be 0.897; in [16], 0.83; in experiment [17] it was 2.19; in [18], 2.19; in experiment [19] it was 1.45; in [20], 2.02. In addition, the results for the z-score in experiment [4] and in experiment [12] were -0.144 (inactive) and -1.03, respectively.
Regarding `COC(=O)[C@@]1(Cc2ccccc2)[C@H]2c3cc(C(=O)N(C)C)n(Cc4cc(C)n(C)n4)c3C[C@H]2CN1C(=O)c1ccccc1`, the composite z-score in experiment [1] was 1.32; in [2] it was 0.866; in [3], 0.947; in experiment [5] it was 0.0408; in experiment [6] it was 0.764; in [7], 0.3. Moreover, the composite z-score was 0.642 in [8]; -0.72 in experiment [9]; 1.11 in experiment [10]; 1.02 in experiment [11]; -0.279 in [13]; 1.8 in experiment [14]. The composite z-score is 0.908 in [15]; -0.319 in experiment [16]; -0.465 in experiment [17]; -0.199 in experiment [18]; 3.2 in experiment [19]; 0.285 in [20]. Besides, the z-score in [4] was -1.26 (inactive); in experiment [12], -0.995.
`CS(=O)(=O)CCOC(=O)C1=CC(CCCO)=CC(c2cccs2)N(Cc2cc3c(cc2Br)OCO3)C=C1C(=O)OCCS(C)(=O)=O` (stereo not given): the composite z-score in [1] was 0.727; in experiment [2], -0.0606; in experiment [3], 0.15; in experiment [5], 1.04; in experiment [6], 1.25; in [7] it was 0.259. Moreover, the composite z-score in experiment [8] is 1.22; in experiment [9], 0.238; in experiment [10] it was 1.2; in experiment [11] it was 1.27; in experiment [13] it was 0.858; in experiment [14], 1.29. Further, the composite z-score in [15] is 0.671; in experiment [16] it was 0.0968; in experiment [17] it was 0.0639; in experiment [18], -0.261; in experiment [19], 0.955; in experiment [20] it was 1.8. Further, the z-score in experiment [4] is 0.576 (inactive); in experiment [12], -1.22.
As to `O=C1OCCC=C[C@H]2OC34C=CCN(Cc5ccccc5)C(=O)[C@H]3N(CCCCCO)C(=O)[C@@H]4C12` (stereo not given in full), the composite z-score was 1.96 in experiment [1]; -0.285 in [2]; 0.672 in experiment [3]; -0.779 in experiment [5]; 1.06 in [6]; -0.744 in experiment [7]. In addition, the composite z-score is -0.595 in [8]; -1.19 in [9]; 0.141 in [10]; 1.1 in experiment [11]; -1.24 in [13]; -0.565 in experiment [14]. Moreover, the composite z-score in experiment [15] is 0.13; in experiment [16] it was -0.091; in experiment [17], -0.154; in experiment [18], -0.177; in [19], 1.95; in [20], -1.06. For the same compound, the z-score in experiment [4] is -0.34 (inactive); in [12], -0.481.

The values above are taken from PubChem BioAssay.
